Screening results deposited in PubChem BioAssay by National Center for Advancing Translational Sciences (NCATS).
Shown are actives, neighbours in structure and some others; about 2.8% of the full set was active somewhere.
PI4K2A block: qHTS for small molecular inhibitors of PI4K2A; purified PI4K2A, ADP-Glo luminescence, 1 h; active compounds read low; activity change, negative = inhibition, % at 76.9 µM; 420,000 compounds, 0.13% hits; AID 1346378, 2018; in the data active = activity change below about -50%; inconclusive = mostly about -30% to -49%;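 note: -100% = wells without enzyme as full effect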
Target sequence (Q9BTU6 whole entry, looked up): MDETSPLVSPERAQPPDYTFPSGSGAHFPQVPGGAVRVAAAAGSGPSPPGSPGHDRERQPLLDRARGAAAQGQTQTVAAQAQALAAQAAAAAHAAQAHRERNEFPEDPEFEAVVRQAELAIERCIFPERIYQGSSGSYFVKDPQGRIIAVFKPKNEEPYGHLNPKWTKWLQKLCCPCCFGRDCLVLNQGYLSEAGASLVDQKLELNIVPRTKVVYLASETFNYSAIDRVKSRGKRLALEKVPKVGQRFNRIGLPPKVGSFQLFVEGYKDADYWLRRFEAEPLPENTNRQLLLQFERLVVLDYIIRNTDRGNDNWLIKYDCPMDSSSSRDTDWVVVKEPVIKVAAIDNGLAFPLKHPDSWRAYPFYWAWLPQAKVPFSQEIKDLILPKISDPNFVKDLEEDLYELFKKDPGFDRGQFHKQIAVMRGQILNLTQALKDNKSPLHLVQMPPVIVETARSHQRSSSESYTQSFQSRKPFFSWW
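In this quantitative HTS, ADP production by PI4K2A was quantified luminescently after 1 h at ambient temperature; 100 microM adenosine served as plate-quality control.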
D3 antag: qHTS of D3 Dopamine Receptor Antagonist: qHTS | D3R cells, DiscoveRx beta-arrestin luminescence, antagonist mode; active compounds read low | max response, negative = inhibition, % | 360,000 compounds, 2.5% hits; in the data active = max response below about -50%; inconclusive = no clear call, values can overlap the other calls; note: % is set by controls: 0 for no effect and ±100 for the full control effect
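Cells plated overnight at 1500 cells/well, then exposed to library compounds with dopamine controls for 90 minutes at 37 degrees C. DiscoveRx reagent added for 30–60 minutes at room temperature; luminescence read, quantitative HTS format.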
Akt phos inh: HTS Assay for Inhibitors of Akt Phophorylation: Primary Screen | Neuro2A IGF-stimulated pAkt S473 HTRF, 20 min; active compounds read low | activity change, % for hits at 50 µM | 360,000 compounds, 0.32% hits | AID 651550, 2012; in the data active = activity change below about -80%; inconclusive = mostly about -51% to -80%; note: % is set by controls: 0 for no effect and ±100 for the full control effect
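Neuro2A cells (4,500/well, DMEM with 0.5% FBS) were treated with compound at a single 50 µM final concentration, stimulated with 6 nM IGF for 20 min at 37 °C, and lysed. Phospho-Akt Ser473 was read by HTRF as 665/615 ratio ×10^4.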
LDHA block: qHTS assay for inhibitors of human lactate dehydrogenase; AID 1347041, 2019; activity change, % (values are at about 110 or 230 µM); L-lactate dehydrogenase A chain (Homo sapiens), P00338; 480,000 compounds, 0.15% hits; purified LDHA, NADH/diaphorase-resazurin fluorescence; active compounds read low; in the data active = activity change below about -30%; inconclusive = mostly about -25% to -30%;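 note: plate controls were DMSO wells for no effect and wells without enzyme for full effect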
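Human LDH5 (2 nM) was incubated with 0.06 mM NADH and 0.2 mM pyruvate for 5 min at room temperature in Tris pH 7.4. Remaining NADH was coupled through diaphorase/resazurin, and resorufin fluorescence was read at 0 and 20 min.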
D3 ag: qHTS of D3 Dopamine Receptor Agonist: qHTS; D3R DiscoveRx beta-arrestin cells, luminescence, 90 min; max activation, %; 410,000 compounds, 0.58% hits; AID 652048, 2013; in the data active = max activation above about 30%; note: 0% is about no effect
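Cells at 1500/well, incubated overnight, then treated with pinned compounds (dopamine as control) for 90 min at 37 degrees C. DiscoveRx reagent added for 30 - 60 minutes at room temperature; luminescence read.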
RGS4 inh: Inhibitors of Regulator of G Protein Signaling (RGS) 4: qHTS; Regulator of G-protein signaling 4 (Homo sapiens), P49798; Transcreener GDP fluorescence polarization, RGS4-accelerated GTP hydrolysis; Potency, µM (series often up to 114 µM), for the others: at the highest dose activity change, negative = inhibition, most hits filed as inhibitors; 390,000 compounds, 0.039% hits; active = well fitted inhibition curve with a large enough effect; inconclusive = small, poorly fitted or top-dose-only effect; inactive = no such curve, though single readings can be large or run the other way; note: potency is the fitted concentration of half-maximal effect; % is set by controls: 0 for no effect and ±100 for the full control effect; nearly all actives have a fitted effect of over 75% in size
Target sequence (P49798 whole entry, looked up): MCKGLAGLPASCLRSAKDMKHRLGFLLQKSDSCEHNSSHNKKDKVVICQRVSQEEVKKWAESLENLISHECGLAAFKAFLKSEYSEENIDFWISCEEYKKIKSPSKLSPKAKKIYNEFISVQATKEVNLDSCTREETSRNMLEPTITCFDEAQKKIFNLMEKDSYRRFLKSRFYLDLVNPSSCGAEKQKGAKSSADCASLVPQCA
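MLSMR compounds (23 nl, pin-transferred) preincubated 10 min at room temperature with a 500nM (2x) first reagent, then RGS4 at 900nM (2x) plus Transcreener GDP mix added; fluorescence polarization (620/688 nm) read before and after 90 min at 30 °C.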
* = called active by the depositor; i = inactive; ? = inconclusive; . = no result given; [ ] = dose if it differs, or a comment.

SMILES | PI4K2A block | D3 antag | Akt phos inh | LDHA block | D3 ag | RGS4 inh
COc1ccc(/C=N/n2cnnc2SCCO)cc1OC | -2 | -5 | i | -6 | -5 | -16%
CCN(CC)C(=O)C1CCCN(Cc2sccc2C)C1 (stereo not drawn) | 5 | -63* | . | -15 | -20 | 21%
O=[N+]([O-])c1ccc(N2CCN(CCO)CC2)cc1NCc1ccco1 | 3 | -63* | i | -5 | -14 | 17%
CN(c1ccc(C(=O)N2CCOCC2)cc1[N+](=O)[O-])C1CCCCC1 | -1 | -60* | i | -9 | 1 | 20%
COc1ccc(OC)c(C(C)NC(=O)c2ccc(Br)cc2)c1 (stereo not drawn) | 6 | 5 | i | -6 | 3 | -20%
CN1CCN(CCOc2cccc(Cl)c2)CC1 | -3 | ? | i | 0 | 1 | -18%
COc1ccc(-c2nc(CSCC(=O)N3c4ccccc4CC3C)co2)cc1 (stereo not drawn) | . | . | . | -4 | . | .
COc1cccc(OCCCCN2CC(C)OC(C)C2)c1 (stereo not drawn) | 6 | -87* | i | -20 | -8 | -35%
COc1cccc(-c2cc(CC3(O)CCN(CCCc4ccccc4)CC3)on2)c1 | -10 | -96* | i | 0 | -3 | 16%
Cc1ccc(OCCN2CCCCCC2)c(C)c1 | 15 | ? | i | -6 | -7 | -7%
COCCN1C(=O)c2ccccc2C(C(=O)N2CCN(c3ccccn3)CC2)C1c1ccc(F)cc1 (stereo not drawn) | 4 | -51* | i | -3 | -6 | -21%
CCCN(CCC)C(=O)CSc1nc2n[nH]c(C)c2c(=N)n1-c1ccc(OC)cc1 | -4 | 12 | i | 6 | 2 | 1%
O=C(Cn1nnc(-c2ccc(Br)cc2)n1)N1CCOCC1 | . | . | . | 0 | . | .
CCn1c(Cc2ccccc2)nnc1SCC(=O)N1CCCCC1 | 3 | 13 | -106%* | -2 | 5 | 2%
Cc1cn([C@H](C(=O)NCCCCCCCCCCC(=O)N2CCNCC2)[C@@H](C)O)nn1 | -8 | -64* | i | -3 | -17 | 32%
CC1CCCN(CCCNC(=O)c2ccc3c(c2)N(Cc2cccc(Cl)c2)C(=O)c2ccccc2S3=O)C1 (stereo not drawn) | 3 | -117* | i | -6 | -10 | .
CCO[C@@H]1OC(C(=O)N2CCOCC2)=C[C@H](C2CC2)[C@H]1CCCO | -1 | 11 | i | 7 | 5 | 4%
CCOc1ccccc1N1CCN(CC(O)COC2CCCc3ccccc32)CC1 (stereo not drawn) | 4 | -89* | i | 0 | -22 | -13%
CCOC(=O)CC(S(=O)(=O)c1ccccc1)S(=O)(=O)c1ccccc1 | 8 | -95* | i | -2 | -13 | .
O=c1c(Br)c(Br)cnn1-c1ccccc1 | 3 | -72* | i | -9 | -11 | 5%
Cn1c(-c2sc3ccccc3c2Cl)n[nH]c1=S | 0 | -76* | i | -3 | -6 | -18%
CCC(c1nnnn1CCOC)N1CCN(Cc2ccccc2)CC1 (stereo not drawn) | 1 | -14 | i | -12 | -17 | 4%
O=C(Nc1ccc2nc(-c3ccc4nc[nH]c4c3)[nH]c2c1)c1cccs1 | 2 | -69* | i | -16 | -5 | -130%[56.9 µM]
FC(F)(F)c1ccc(Cl)c(N/N=C/c2cccc(Br)c2)c1 | . | . | . | -3 | . | .
Cc1ccc(C)c(N2CCN(CCCNC(=O)Cn3cccc3C(=O)c3ccccc3)CC2)c1 | 3 | -68* | i | -2 | -16 | 2%
SMILES | PI4K2A block | D3 antag | Akt phos inh | LDHA block | D3 ag | RGS4 inh
O=C(OCC(O)C(O)C(O)COC(=O)c1ccccc1)c1ccccc1 (stereo not drawn) | -3 | 25 | i | -4 | 22 | 5%
Cc1ccc(C(=O)/C=C/Nc2ccccc2C(N)=O)cc1 | 4 | -80* | i | -3 | -1 | -15%
COc1ccc(-c2nc3n(n2)C(c2cccnc2)C(C(N)=O)=C(C)N3)cc1 (stereo not drawn) | -3 | -4 | i | 3 | 2 | 14%
CN(CC(=O)Nc1cccc(F)c1)Cc1cc(Cl)cc2c1OCOC2 | . | . | . | 7 | . | .
COc1ccccc1N1CCN(Cc2nc(N)nc(Nc3ccccc3)n2)CC1 | -3 | -71* | i | -7 | -9 | 23%
COC(=O)C[C@H]1c2cc(F)ccc2S(=O)(=O)N1c1ccccc1 | -1 | 0 | i | -3 | -1 | 17%
Cc1ccccc1COC(=O)CCCC1=NS(=O)(=O)c2ccccc2N1 | 9 | -8 | i | -3 | 3 | -24%[11.4 µM]
CCCOc1ccc(CSc2nc3ccccc3[nH]2)cc1 | -4 | -65* | ? | 1 | 11 | -28%
CN1CCN(CCCC(=O)c2ccc(F)cc2)CC1 | 5 | -60* | . | 0 | -6 | -6%
Nc1c(C(=O)Nc2ccccc2Br)sc2nc(-c3cccs3)ccc12 | -3 | . | . | -11 | 9 | -17%
CCC(C)(C)NC(=O)CCc1ccc(C#N)cc1 | . | . | . | -4 | . | .
Cn1cc(-c2cc3n(n2)CCCN3C(=O)CCC(=O)N2CCCC2)c2ccccc21 | . | . | . | 3 | . | .
O=C(NC(=S)Nc1cc(C(F)(F)F)ccc1Cl)c1ccccc1 | 1 | ? | i | 0 | -10 | -5%
CCCn1c2ccc(F)cc2c2nnc(SCCN(CC)CC)nc21 | 1 | . | . | 0 | -26 | -34%
COC(=O)c1c(-c2ccc(OC)cc2)sc2ccc(OC)cc12 | -6 | 78 | i | -2 | 58* | 17%
CC(C)(C)OC(=O)N1CCC(NC(=O)c2[nH]cnc2C(=O)Nc2cccc(Cl)c2)CC1 | 5 | 0 | i | -1 | 66* | 6%
CC1Cc2ccccc2N1C(=O)Cn1c(=O)c2c(ncn2C2CCCC2)n(Cc2ccccc2)c1=O (stereo not drawn) | . | . | . | -2 | . | .
COc1ccc2[nH]c(=O)c(CN(C3CCCCC3)S(=O)(=O)c3ccccc3)cc2c1 | . | . | . | -3 | . | .
COCCCNC(=O)c1ccc(-c2nc(CS(=O)(=O)c3ccccc3)c(C)o2)cc1 | . | . | . | 2 | . | .
COc1ccc(S(=O)(=O)N2CCC(N3CCN(c4ccccc4OC)CC3)CC2)cc1 | 0 | ? | i | -32* | -13 | -4%
O=C(NCc1cccnc1)c1ccc(-c2ccccc2[N+](=O)[O-])o1 | -11 | -55* | i | 24 | -6 | -18%
